{"source": "PubChem BioAssay (Tox21)", "note": "Results filed as inconclusive are left out. Entries that show only a call come without a potency. Values without a mark were called inactive. Active and inactive are the calls of the source. Calls come from the whole dose curve."}
{"biological_target": "Acetylcholinesterase (Homo sapiens) (UniProt P22303)", "sequence (P22303 whole entry, looked up)": "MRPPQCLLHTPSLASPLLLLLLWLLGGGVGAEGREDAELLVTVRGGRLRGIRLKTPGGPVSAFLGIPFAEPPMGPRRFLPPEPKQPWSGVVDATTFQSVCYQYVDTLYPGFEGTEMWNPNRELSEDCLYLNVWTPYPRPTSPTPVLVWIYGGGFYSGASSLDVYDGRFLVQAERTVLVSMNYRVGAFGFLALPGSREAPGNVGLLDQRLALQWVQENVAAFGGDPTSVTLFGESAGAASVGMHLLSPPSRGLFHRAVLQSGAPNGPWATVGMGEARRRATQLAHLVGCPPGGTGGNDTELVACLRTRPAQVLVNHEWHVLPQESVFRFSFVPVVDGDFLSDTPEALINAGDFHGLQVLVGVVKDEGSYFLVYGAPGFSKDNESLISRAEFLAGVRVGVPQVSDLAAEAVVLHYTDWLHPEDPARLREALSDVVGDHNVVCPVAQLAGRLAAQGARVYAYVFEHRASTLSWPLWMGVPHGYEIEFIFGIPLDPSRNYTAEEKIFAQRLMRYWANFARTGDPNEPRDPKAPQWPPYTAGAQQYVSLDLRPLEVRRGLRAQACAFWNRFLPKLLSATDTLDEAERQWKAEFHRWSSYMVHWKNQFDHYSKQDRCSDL", "test": "Acetylcholinesterase (AChE) small molecule antagonists: colormetric cell-based qHTS assay (AID 1347395); note: nearly all actives have a fitted effect of over 30% in size", "settings": "SH-SY5Y cells AChE activity, colorimetric (Ellman); series mostly up to 115 µM", "procedure,_shortened": "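Colorimetric read-out: DTNB detects thiocholine released when cellular AChE in SH-SY5Y cells hydrolyses acetylthiocholine. Cells attached overnight, received compound for 30 min at 37 C, then substrate mix for 90 min at 37 C.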"}
{"smiles": "CC1(C)CC(N)CC(C)(C)N1", "Potency": "inactive"}
{"smiles": "CC(C)(C)C(=O)O", "Potency": "inactive"}
{"smiles": "Cc1cc(O)c2c(O)c3c(O)cccc3cc2c1", "Potency": "inactive"}
{"smiles": "O=c1c2ccccc2nnn1CCl", "Potency": "inactive"}
{"smiles": "O=C1CCCC(=O)C1", "Potency": "inactive"}
{"smiles": "O=C(NN1CCCC1)NS(=O)(=O)c1ccc(Cl)cc1", "Potency": "inactive"}
{"smiles": "CC/C=C\\CCCCO", "Potency": "inactive"}
{"smiles": "OCCCS", "Potency": "inactive"}
{"smiles": "CC1=CC(=O)[C@H]2C[C@@H]1C2(C)C", "Potency": "inactive"}
{"smiles": "NC(=O)c1ccccc1", "Potency": "inactive"}
{"smiles": "Cc1cc(C)c(NC(=O)CN(CC(=O)O)CC(=O)O)c(C)c1Br", "Potency": "inactive"}
{"smiles": "COc1cc(Cl)ccc1Oc1ccc(Cl)cc1Cl", "Potency": "inactive"}
{"smiles": "CC(C)(C)c1ccc(OC(=O)c2ccccc2O)cc1", "Potency": "inactive"}
{"smiles": "COc1ccc(S(=O)(=O)N2c3ccc(Cl)cc3[C@@](O)(c3ccccc3Cl)[C@H]2C(=O)N2CCC[C@@H]2C(N)=O)cc1OC", "Potency": "inactive"}
{"smiles": "CCCCC(CC)COCCO", "note": "(centres undefined)", "Potency": "inactive"}
{"smiles": "CC(=O)CCC1=C(C)CCCC1(C)C", "Potency": "inactive"}
{"smiles": "CC1(c2ccccc2)OC(C(=O)O)=CC1=O", "note": "(centres undefined)", "Potency": "inactive"}
{"smiles": "COc1cccc(O)c1O", "Potency": "inactive"}
{"smiles": "N#Cc1c(F)cccc1F", "Potency": "inactive"}
{"smiles": "CC(C)(O)c1ccccc1CC[C@@H](SCC1(CC(=O)O)CC1)c1cccc(/C=C/c2ccc3ccc(Cl)cc3n2)c1", "Potency": "inactive"}
{"smiles": "CC(C)(C)C1CCCCC1=O", "note": "(centres undefined)", "Potency": "inactive"}
{"smiles": "O=C1OC(=O)C2C3C=CC(C3)C12", "note": "(centres undefined)", "Potency": "inactive"}
{"smiles": "CCCCCCCCCCc1ccccc1", "Potency": "inactive"}
{"smiles": "O=C(O)Cc1ccc(OCCNC[C@H](O)c2ccccc2)cc1", "Potency": "inactive"}
{"smiles": "C=CCOc1nc(OCC=C)nc(OCC=C)n1", "Potency": "inactive"}
{"smiles": "CCC(=O)OC/C=C(\\C)CCC=C(C)C", "Potency": "inactive"}
{"smiles": "C[C@@H]1CN(c2c(F)c(F)c3c(=O)c(C(=O)O)cn(C4CC4)c3c2F)C[C@H](C)N1", "activity, negative = inhibition": "-2.8% [at 23.6 µM]"}
{"smiles": "CCOc1ccc(NC(=O)OC(C)C)cc1OCC", "Potency": "inactive"}
{"smiles": "O=C(O)c1cccc(Cl)n1", "Potency": "inactive"}
{"smiles": "Cc1cc(OI)c(C(C)C)cc1-c1cc(C(C)C)c(OI)cc1C", "Potency": "inactive"}
{"smiles": "COc1cc(-c2nc(NC(=O)c3cc4cc(C)cc(C)c4n3CC(=O)O)sc2CCC2CCCCC2)c(OC)cc1Cl", "Potency": "inactive"}
{"smiles": "CCNc1nc(NC(C)CC)nc(OC)n1", "note": "(centres undefined)", "Potency": "inactive"}
{"smiles": "CCCCOC(=O)CC", "Potency": "inactive"}
{"smiles": "CCCCOc1ccc(CC(=O)NO)cc1", "Potency": "inactive"}
{"smiles": "NC(=O)C1CO1", "note": "(centres undefined)", "Potency": "inactive"}
{"smiles": "CC(C)(C)C1CCC(CC2=C(O)c3ccccc3C(=O)C2=O)CC1", "note": "(centres undefined)", "Potency": "inactive"}
{"smiles": "ON=C1CCCC1", "Potency": "inactive"}
{"smiles": "CO[Si](CCCNCCC[Si](OC)(OC)OC)(OC)OC", "Potency": "inactive"}
{"smiles": "CCOC(=O)C1=NN(c2ccc(Cl)cc2Cl)C(C)(C(=O)OCC)C1", "note": "(centres undefined)", "Potency": "inactive"}
